Test results as given in PubChem BioAssay AID504692 (The Scripps Research Institute Molecular Screening Center, 2011).
The campaign covered roughly 340,000 compounds. About 2,000 (0.59%) were called active. Shown is part of a subset that was picked to be rich in actives. A number with no mark means an inactive call. Rule as the data show it: active = activation mostly above about 9.5% (no sharp cut-off); inactive = mostly below about 7.6%.

Biological target: 5-hydroxytryptamine receptor 5A (Homo sapiens) (UniProt P47898)
Test: HTR5A agonists in luminescence cell assay, primary screen, counter-screen for OPRM1-OPRD1 heterodimer agonist project, full-deck HTS (AID 504692);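 also: 0% = cells with vehicle only and 100% = reference agonist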
Settings: cell-based, at 9.3 µM, hits give high values

Sequence of 5-hydroxytryptamine receptor 5A (Homo sapiens) (P47898 whole entry, looked up): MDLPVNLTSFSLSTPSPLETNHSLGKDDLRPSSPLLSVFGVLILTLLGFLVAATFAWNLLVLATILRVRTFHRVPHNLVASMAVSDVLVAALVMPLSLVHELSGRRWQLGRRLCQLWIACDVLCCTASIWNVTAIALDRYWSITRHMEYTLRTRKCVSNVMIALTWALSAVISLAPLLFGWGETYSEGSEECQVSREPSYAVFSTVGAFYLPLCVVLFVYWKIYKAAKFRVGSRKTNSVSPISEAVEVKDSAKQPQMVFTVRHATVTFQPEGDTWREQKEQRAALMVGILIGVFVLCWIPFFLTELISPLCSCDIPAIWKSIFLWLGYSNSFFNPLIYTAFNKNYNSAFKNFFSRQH

Row | SMILES | activation
1 | COc1ccc(C(C#N)Nc2ccc(C)cc2)cc1 (stereo not given) | 2.71%
2 | Cc1cc(NC(=O)CSc2nccn2-c2ccc([N+](=O)[O-])cc2)no1 | -1.99%
3 | CCOc1ccc(CNC(=O)C2CCCN(c3nnc(C)c4c(C)n(-c5ccccc5)nc34)C2)cc1 (stereo not given) | 7.35%
4 | Cc1cc(C)c(C)c(S(=O)(=O)Nc2ccc(O)cc2)c1C | 3.2%
5 | O=C(NCc1ccco1)/C(=C\c1cccc([N+](=O)[O-])c1)NC(=O)c1ccco1 | 0.85%
6 | COC(=O)c1ccc(NCc2cc(O)ccc2O)cc1 | 6.1%
7 | Cc1ccc2nc(SC(C)C(=O)NCc3ccco3)[nH]c2c1 (stereo not given) | -4.41%
8 | O=C(Nc1cccc(S(=O)(=O)N2CCCCC2)c1)c1cncc(Br)c1 | 0.4%
9 | CN1c2ccc(C=O)c3c(C=O)ccc(c23)N(C)C1(C)C | 20.2% (active)
10 | Cc1cc(C)cc(C(=O)NCC(=O)OCC(=O)N2CCCCC2)c1 | -2.45%
11 | Cc1ccc(-n2c(=O)cc(N3CCN(Cc4ccccc4)CC3)[nH]c2=O)cc1 | 7.71%
12 | CC[C@]12c3[nH]c4cc(CCC(=O)N(C)C)ccc4c3CCN1C(=O)[C@@H](CC(=O)NCCCN(C)C)C[C@@H]2C(=O)N1CCN(C(=O)c2ccco2)CC1 | 4.2% (active)
13 | O=C(OC12CC3CC(CC(C3)C1)C2)c1ccc(NCc2cc(O)ccc2O)cc1 | 21.4% (active)
14 | Cc1ccc(CCC(=O)Nc2ncc(Cc3cc(Cl)ccc3Cl)s2)o1 | 17.4% (active)
15 | CC(C)(C)n1ncc2c(=O)n(Cc3ccc(Cl)cc3)cnc21 | 3.5%
16 | O=C(CCc1nnc(Cc2ccc3c(c2)OCO3)o1)NCCc1ccccc1Cl | 10.7% (active)
17 | CC1Cc2ccccc2N1C(=O)CSc1nnc(-c2ccc(S(=O)(=O)N3CCCC3)cc2)n1C (stereo not given) | 2.27%
18 | CC(=O)c1cccc(OCc2cc(C(=O)NC(C)Cc3cccnc3)no2)c1 (stereo not given) | 2.99%
19 | COc1ccc2oc(=O)cc(-c3cc4ccccc4o3)c2c1 | 10.7% (active)
20 | CC(=O)c1cccc(NC(=O)C2CCN(C(=O)c3ccccc3Cl)CC2)c1 | 1.54%
21 | COc1cccc(C(=O)NNS(=O)(=O)c2ccc(F)cc2)c1 | -2.33%
22 | CCCOc1ccc(C(=O)C(CCC(CNCC)C(=O)c2ccc(OCCC)cc2)CNCC)cc1 (stereo not given) | 19.9% (active)
23 | CCCCCCCCn1c2c(c(=N)c3c1CCC3)CCCC2 | 12.5% (active)
24 | CCOC(=O)CSc1nc2ccc(C)cc2n2cnnc12 | -0.67%

Row | SMILES | activation
25 | CC1CCN(S(=O)(=O)c2nnc(NC(=O)COc3ccccc3F)s2)CC1 | 18.1% (active)
26 | CC(C)Oc1ccc(C(=O)NCC(=O)Nc2ccc3c(c2)CCC3)cc1 | -1.62%
27 | O=C(Nn1cnnc1)c1cc(Cl)ccc1Cl | -1.93%
28 | CC[C@]12c3[nH]c4cc(CCC(=O)N(C)C)ccc4c3CCN1C(=O)[C@@H](CC(=O)NCCCn1ccnc1)C[C@@H]2C(=O)N1CCN(C(=O)C2CC2)CC1 | 2.93%
29 | Cc1ccc(C(=O)N2CC(=O)Nc3ccccc32)o1 | -6.07%
30 | CCOC(=O)c1c(NC(=O)CSc2cn(CC)c3ccccc23)sc2c1CCC2 | -4.94%
31 | Cc1ccc(NC(=O)COc2ccc(/C=C3/NC(=O)NC3=O)cc2)cc1 | 1.1%
32 | CC(=O)c1c(C)[nH]c(C(=O)OCC(=O)Nc2c(C)cccc2C)c1C | 17.5% (active)
33 | O=C1CCCN2N=C(SCC(=O)Nc3ccc(Br)cc3)SC2=N1 | -3.71%
34 | CC(=O)Nc1ccc(S(=O)(=O)NC2Cc3ccccc3C2)cc1 | 4.91%
35 | CCc1nnc(NC(=O)CSCc2cc(=O)n3cc(C)sc3n2)s1 | -1%
36 | Cc1ccccc1NC(=O)CSc1ccc2nnc(-c3ccccn3)n2n1 | -2.77%
37 | Cc1cccc(CCNS(=O)(=O)c2ccc3c(c2)NC(=O)CO3)c1 | -0.45%
38 | CCCn1c(SCC(=O)Nc2c(C)cccc2C)nnc1C(C)C | -3.62%
39 | O=C(C(Cl)Cl)N1CCN(c2ccccn2)CC1 | -2.12%
40 | COc1ccc(-c2cc(=O)oc3cc(OCC(=O)N(C)C4CCS(=O)(=O)C4)ccc23)cc1 (stereo not given) | 3.71%
41 | CCOc1ccc(NC(=O)Nc2cc(C)on2)cc1 | 14.5% (active)
42 | Cc1cccc(N2CCN(C(=O)CCS(=O)(=O)c3ccc4c(c3)NC(=O)C(C)S4)CC2)c1C (stereo not given) | 2.41%
43 | Cc1ccc(C)c(N2CCN(S(=O)(=O)c3ccc4c(c3)oc(=O)n4C)CC2)c1 | 0.11%
44 | CCN(CC(=O)Nc1cccc(S(=O)(=O)N2CCCCC2)c1)Cc1ccccc1 | 15.5% (active)
45 | COc1ccccc1S(=O)(=O)NCc1ccc(C(=O)N(C)Cc2ccc(F)cc2)cc1 | 16.9% (active)
46 | COc1ccc(S(=O)(=O)N2CCC(C(=O)NCCC(=O)NCc3cccc(OC)c3)CC2)cc1 | -0.19%
47 | Cn1c(CCC(=O)Nc2ccccc2F)nnc1SCC(=O)Nc1ccccc1Cl | -0.17%
48 | COc1ccc(-c2cc(=O)oc3cc(OCC(=O)N[C@@H](Cc4c[nH]c5ccccc45)C(=O)O)ccc23)cc1 | -4.61%

Row | SMILES | activation
49 | O=C1COc2ccc(C(=O)COC(=O)C3CC(O)CN3S(=O)(=O)c3ccc(Cl)cc3)cc2N1 (stereo not given) | 2.08%
50 | Fc1ccccc1-c1cc2cc3c(cc2cn1)OCO3 | 7.94%
51 | Cc1c(OC(C)C(=O)NCC2CCC(C(=O)O)CC2)ccc2c1oc(=O)c1ccccc12 (stereo not given) | 1%
52 | CCOC(=O)c1c(-c2ccc(-c3ccccc3)cc2)csc1NC(=O)CCC(=O)O | 9.5% (active)
53 | O=c1cc(CO)oc(C(Nc2cccc([N+](=O)[O-])c2)c2ccccn2)c1O (stereo not given) | 0.87%
54 | O=C(CSc1nncn1-c1cccnc1)N1CCOCC1 | 1.54%
55 | COc1ccc(CCNC(=O)C(Sc2ccccn2)c2ccccc2)cc1OC (stereo not given) | 2.72%
56 | O=S(=O)(c1cccc(-c2nnc(SC(F)F)n2-c2ccccc2)c1)N1CCCCC1 | 0.34%
57 | CC(NC(=O)c1cc(-c2ccccc2)on1)c1ccccc1 (stereo not given) | 18.9% (active)
58 | CC(=O)Nc1ccc(S(=O)(=O)N2CCn3cccc3C2C)cc1 (stereo not given) | -2.82%
59 | Cc1ccc(C(=O)N/C(=C\c2ccco2)C(=O)N2CCSCC2)cc1C | 1.54%
60 | Cc1ccc2sc(N(CCN(C)C)C(=O)/C=C/c3cccs3)nc2c1C | 6.97%
61 | O=S(=O)(Nc1ccccc1Br)c1cccs1 | 8.11%
62 | COc1ccc(Nc2cc(=O)oc3ccccc23)cc1 | 2.95%
63 | Cn1c(=O)[nH]c(=O)c2c1nc(N(CCO)Cc1ccccc1)n2Cc1ccccc1Cl | -3.62%
64 | CC(C)OC(=O)c1sc2nc3c(cc2c1N)C(=O)CCC3 | 5.9%
65 | O=C(NCC(F)(F)F)Nc1nnc(C(F)(F)F)s1 | 4%
66 | Cc1cc(-c2ccc(C)c(S(=O)(=O)NC(C)Cc3ccco3)c2)on1 (stereo not given) | 11.8% (active)
67 | O=C(Nc1cccc(S(=O)(=O)N2CCCC2)c1)c1cncc(Br)c1 | 0.81%
68 | CCOC(=O)c1c(NC(=O)Cn2nc(C(F)(F)F)cc2C)sc2c1CCC2 | 12.1% (active)
69 | C/C(=N\NC(=O)CSc1nc2ccccc2c(=O)n1-c1ccccc1C)c1cccs1 | 9.42%
70 | CC1CCCCN1CCCNc1ccc(C(CC(N)=O)NC(=O)c2ccccc2)cc1[N+](=O)[O-] (stereo not given) | -1.92%
71 | COc1ccc(CCn2ccc(O)c(Cc3ccc(Cl)cc3Cl)c2=O)cc1OC | -0.18%
72 | CCOc1ccc(NC(=O)c2cc(C)nc3ccccc23)cc1 | 6.43%

Row | SMILES | activation
73 | O=C(c1ccc(OC2CCN(C(=O)c3cccnc3)CC2)cc1)N1CCCCCC1 | 2.41%
74 | CCOc1cc2c(Cl)ncnc2c(OCC)c1OCC | 2%
75 | COc1ccc(C/C(N)=N/OC(=O)c2ccco2)cc1OC | 1.65%
76 | O=C(CNS(=O)(=O)c1cccc(C(F)(F)F)c1)Nc1ccccc1F | -1.06%
77 | O=C(CC1NCCNC1=O)Nc1ccc(Oc2ccccc2)cc1 (stereo not given) | 1.17%
78 | COc1ccc(CNC(=O)CN(Cc2ccccc2Cl)C(=O)c2csnn2)cc1 | 0.86%
79 | O=C(CCCCCn1c(=O)[nH]c2ccccc2c1=O)NCCc1c[nH]c2ccccc12 | 12.7% (active)
80 | COc1ccc(CN2CCCCC2C)cc1OC (stereo not given) | -0.45%
81 | Cc1cc(C(=O)NNS(=O)(=O)c2ccccc2C(F)(F)F)nn1C(C)(C)C | -2.85%
82 | O=C(COc1ccc(S(=O)(=O)Nc2cccc(C(F)(F)F)c2)cc1)N1CCOCC1 | 1.4%
83 | O=C(O)c1ccc2c(=O)n3c(nc2c1)/C(=C/c1ccc(OC(F)F)cc1OC(F)F)CC3 | -1.8%
84 | CCCCN(CCCC)CCC(O)c1cc2c(Cl)cc(Cl)cc2c2cc(C(F)(F)F)ccc12 (stereo not given) | 5.23%
85 | Oc1[nH]c2ccccc2c1N=Nc1c(F)c(F)c(F)c(F)c1F | 4.3%
86 | COc1ccccc1CCNC(=O)c1cnccn1 | 2.02%
87 | CCOC(=O)CC1=CC(=O)Nc2ccccc2N1 | 6.62%
88 | O=S(=O)(NCCCCCCNS(=O)(=O)c1c(F)cccc1F)c1ccc2c(c1)OCCO2 | 2.32%
89 | COc1ccc(C)cc1S(=O)(=O)NCCc1ccccc1 | 1.84%
90 | COc1cc(-c2c(-c3ccc4c(c3)OCO4)noc2C)ccc1F | -0.29%
91 | O=C(C1CCCO1)N1CCN(S(=O)(=O)c2ccc(Br)cc2)CC1 (stereo not given) | 1.59%
92 | COc1ccc(Br)cc1S(=O)(=O)N1CCN=C1C | 2.3%
93 | O=c1/c(=C/c2ccc(CNS(=O)(=O)c3ccccc3)o2)sc2n1CCN=2 | -6.78%
94 | Cc1ccc(C2CCN(C(=S)Nc3cccc(Cl)c3)C2)cc1 (stereo not given) | 1.97%
95 | O=S(=O)(NN=C1CCCCCCC1)c1ccc(Br)cc1 | 9.89% (active)
